An excerpt weighted towards active compounds, which were near 6.1% of everything screened.
Luciferase inh: qHTS Assay for Inhibitors of Firefly Luciferase; 2.2% of 72,000 active; Potency, µM (highest dose often 57.1 µM), hits mostly inhibitors; purified firefly luciferase, luminescence, 8 min; further: nearly all actives have a fitted effect of over 40% in size
Target sequence (P08659 whole entry, looked up): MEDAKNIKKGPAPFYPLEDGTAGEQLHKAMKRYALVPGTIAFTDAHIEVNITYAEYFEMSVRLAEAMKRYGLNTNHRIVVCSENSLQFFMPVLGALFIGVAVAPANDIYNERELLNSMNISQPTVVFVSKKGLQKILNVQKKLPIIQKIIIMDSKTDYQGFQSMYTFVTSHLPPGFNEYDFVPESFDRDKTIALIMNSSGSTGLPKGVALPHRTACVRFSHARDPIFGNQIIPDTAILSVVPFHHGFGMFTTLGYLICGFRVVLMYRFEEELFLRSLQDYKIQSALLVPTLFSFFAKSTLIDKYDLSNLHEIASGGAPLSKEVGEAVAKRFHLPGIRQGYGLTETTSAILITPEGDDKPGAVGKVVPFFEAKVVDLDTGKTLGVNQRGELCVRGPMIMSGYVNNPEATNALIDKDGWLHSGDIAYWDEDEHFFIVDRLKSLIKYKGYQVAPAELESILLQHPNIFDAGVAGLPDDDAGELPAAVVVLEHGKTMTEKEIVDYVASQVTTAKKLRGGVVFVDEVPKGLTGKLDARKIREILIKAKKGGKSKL
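Here, luciferase activity is measured as luminescence following an 8 min room-temperature reaction at 10 uM ATP, pH 7.2. Every library sample is titrated.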
PK Bst: Pyruvate Kinase. purified pyruvate kinase, luminescence ATP production; ribose 5-phosphate activator present at AC10. 1.2% of 51,000 active. Potency, µM. AID 361, 2006; in the data active means potency below about 11 µM; inconclusive means mostly about 12 µM to 25 µM;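 the screen sought inhibitors and activators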
Hsp90 Hop PPI: qHTS Assay for Disrupters of an Hsp90 Co-Chaperone Interaction; Hsp90 C-terminal peptide / TPR2A (Hop) interaction, human; AlphaScreen TPR2A-His6 binding biotin-Hsp90 C-terminal peptide; Potency, µM (doses to about 57 µM); 0.44% of 71,000 active; AID 595, 2007; active means well fitted curve in either direction with a large enough effect; inconclusive means small, poorly fitted or top-dose-only effect, or another doubt
15-hLO inh: qHTS Assay for Inhibitors of 15-hLO (15-human lipoxygenase). Polyunsaturated fatty acid lipoxygenase ALOX15 (Homo sapiens), P16050. purified 15hLO-1, xylenol orange hydroperoxide absorbance. Potency, µM (highest dose often 57.1 µM), actives largely listed as inhibitors. 1.4% of 74,000 active. AID 887, 2007; further: nearly all actives have a fitted effect of over 55% in size
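Quantitative HTS in 25 mM Hepes pH 7.5 containing 0.01% Triton X-100: human 15hLO-1 at 40 nM, arachidonic acid at 50 uM, 6 min turnover. Product quantified via ferrous oxidation/xylenol orange, 573:405 nm absorbance ratio.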
Tau filament bind: qHTS Assay for Tau Filament Binding | Microtubule-associated protein tau (Homo sapiens), P10636 | recombinant tau filaments, thioflavin S fluorescence, 15 h; filaments grown with octadecylsulfate alongside compound | Potency, µM (highest dose often 57.1 µM) | 2% of 71,000 active | AID 596, 2007;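 further: actives lower thioflavin S fluorescence by blocking filaments or displacing dye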
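Recombinant tau protein (human, 1 uM final) plus 30 uM ODS in HEPES pH 7.4 with NaCl, DTT and thioflavine S. Compound present from the start; fluorescence at 510 nm after 15 h, 37 C.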
ERK AVP inh: qHTS Assay for Inhibitors of the ERK Signaling Pathway using a Homogeneous Screening Assay | AID 995, 2007 | Potency, µM (top dose mostly 57.5 µM), usual class: inhibitors | HEK293-V1b, vasopressin-stimulated pERK AlphaScreen | 0.99% of 72,000 active; further: nearly all actives have a fitted effect of over 55% in size
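Phosphorylated ERK1/2 detected via AlphaScreen bead proximity in lysates of V1b-expressing HEK293 cells given 25 nM vasopressin for 5 min after 30 min compound exposure (37 °C). AC50 from Hill equation; basal DMSO 0%, vasopressin 100%.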
Large screens that a line does not name were inactive. Unless noted, the call rests on the fitted dose curve; in most records, active means well fitted curve in the direction sought with a large enough effect; inconclusive means small, poorly fitted or top-dose-only effect, or another doubt; inactive means no such curve, though single readings can be large; an effect the other way counts as inactive or inconclusive.

COc1cccc(Cn2c(=O)c(-c3ccc(Cl)cc3)nc3cncnc32)c1	Tau filament bind 25.1µM, ERK AVP inh inconclusive (no result: PK Bst)
CC1(c2ccccn2)Nc2ccccc2-c2nc3ccccc3n21 (stereo not given)	none
COc1cccc(-c2ccc3ncnc(N4CCOCC4)c3c2)c1	ERK AVP inh inconclusive (no result: PK Bst)
N[C@@H](Cc1ncccn1)C(=O)O	none (no result: PK Bst)
CCOC(=O)c1sc(NC(=O)c2ccc(Br)o2)cc1C	Luciferase inh 5µM, PK Bst 6.4, 15-hLO inh inconclusive
CCN1C(=S)SC(=O)C1=C1C=C(C)N(Cc2ccco2)C(C)=C1	Luciferase inh 10µM (no result: PK Bst)
COc1ccc(Nc2ncc3nc(-c4cccs4)c(=O)n(Cc4cccc(OC)c4)c3n2)cc1	none (no result: PK Bst)
Cc1c(N=Cc2nc3ccccc3[nH]2)c(=O)n(-c2ccccc2)n1C	Luciferase inh 16µM (no result: PK Bst)
CCOC(=O)CNc1ccc2c(c1)OCO2	15-hLO inh 2µM, ERK AVP inh inconclusive
CCc1ccc(C2CC(=O)N3CN(c4ccccc4)CSC3=C2C#N)cc1 (stereo not given)	Hsp90 Hop PPI inconclusive, 15-hLO inh 2.5µM, Tau filament bind inconclusive (no result: PK Bst)
O=c1c(-c2ccc(Cl)cc2)nc2cncnc2n1Cc1ccccc1	Tau filament bind inconclusive (no result: PK Bst)
Cn1c(=O)c(-c2ccc(F)c(F)c2)nc2cncnc21	none (no result: PK Bst)
Cc1cc(C(=O)OCC(=O)Nc2cc(C)on2)c2ccccc2n1	none
O=C(O)c1cc(/C=N\O)ccc1OCc1ccccc1	none
Cc1cc(NC(=O)c2ccccc2)sc1C	Luciferase inh 13µM, 15-hLO inh inconclusive (no result: PK Bst)
C[C@H](O/N=C1/[C@H]2O[C@@H]2[C@@H](O)[C@H]2[C@H]1CCn1c(=O)n(-c3ccccc3)c(=O)n12)c1cn([C@H]2COC[C@H]2O)nn1	none (no result: PK Bst, Hsp90 Hop PPI, Tau filament bind)
Cc1ccc(NC(=O)c2ccccc2)s1	Luciferase inh 7.9µM, PK Bst 8.3
Cn1c(=O)c2c(nc(NCc3ccco3)n2C)n(C)c1=O	none
Oc1cccc(C=NCc2ccccc2)c1O	15-hLO inh 5.01µM (no result: Luciferase inh, PK Bst, Hsp90 Hop PPI, Tau filament bind, ERK AVP inh)
Cc1ccc(C=NCc2ccncc2)c(O)c1	15-hLO inh inconclusive
COc1ccccc1C(=O)n1nc(-c2cccnc2)nc1N	none (no result: PK Bst)
CN(C)CCNc1nc(-c2ccco2)c2c(c1C#N)CC(C)(C)OC2	none (no result: Hsp90 Hop PPI, 15-hLO inh, Tau filament bind, ERK AVP inh)
COCCNc1nc(-c2c(C)noc2C)nc2ccccc12	none (no result: PK Bst)
CC(C)(C)n1ncc2c(=O)n(CC(=O)Nc3ccc(Cl)cc3)cnc21	none
C/C(=N/NS(=O)(=O)c1ccc(C)cc1)P(=O)(O)O	none (no result: PK Bst)
CC1(C)CC(=O)C2=C(C1)NC(SCC(=O)Nc1ccccc1)=C(C#N)C2c1ccco1 (stereo not given)	Tau filament bind 13µM
CCCN1CCN(CCCNC(=O)C2CCCN(c3nc4ccc(OCC)cc4s3)C2)CC1 (stereo not given)	Luciferase inh 7.9µM
COc1ccc(C(=O)Cn2nnc(-c3ccccc3-n3cnnn3)n2)cc1	PK Bst 4.2
CC(C)(C)n1ncc2c(=O)n(CC(=O)NCc3ccccc3)cnc21	Luciferase inh 20µM (no result: PK Bst)
NCCC[C@@H](CC(=O)N[C@@H]1CCNC[C@H]1C(=O)N[C@H](CC(=O)N[C@@H](CCC(=O)O)CC(=O)O)Cc1ccccc1)NC(=O)C[C@H](CO)NC(=O)[C@@H]1CNCC[C@H]1N	Hsp90 Hop PPI 32µM (no result: Luciferase inh, PK Bst, 15-hLO inh, ERK AVP inh)
CC(C)C(c1nnnn1Cc1ccco1)N1CCN(C2CCCC2)CC1 (stereo not given)	Hsp90 Hop PPI inconclusive, 15-hLO inh inconclusive
N#CCCCCN1c2cccc3cccc(c23)S1(=O)=O	PK Bst 7.94
COc1ccc(C=Nc2c(O)ccc3ccccc23)cc1OC	Luciferase inh inconclusive, Tau filament bind 4µM (no result: PK Bst)

Source: PubChem (National Center for Advancing Translational Sciences (NCATS))
